The values below come from PubChem BioAssay.

Where “and” joins values, the source holds several entries; their conditions need not be identical. Identical values can stand only once. Calls of active or inactive are those of the source.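 How the source made its calls, unless noted: active means inhibition at or above 50% relative to wild type and mutant plate controls; inactive means inhibition below 50%.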

Assay [1] is described as follows: inhibitors of TNFa-induced NFkB p65 translocation, primary screen, imaging, HUVEC, MLSMR starter and 10KST1 sets (AID 438;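 active means inhibition above 20% together with a positive visual image hit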;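 further: compound added about 3h40 before a 20 min TNFalpha stimulation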;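 on inhibition: signal is the nuclear over cytoplasmic p65 intensity ratio per well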). Conditions: HUVEC TNFa-induced p65 nuclear translocation; cell count: measured here: nuclei count (cytotoxicity indicator), at 2.08 µM; inhibition: at 2 µM, stronger effect = higher value, 0% TNFa-plus-vehicle, 100% no-TNFa wells.
A short description of assay [2]: reduction of polyQ htt aggregates in cells – imaging, exon1htt(103Q)mCFP cells, high-content imaging, primary screen (AID 483;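 active means visual image review flags a hit and inhibition of aggregation exceeds 20%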;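 further: compound exposure lasted 3 days before fixation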;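 on nuclei count: percent of the per-plate median nuclei count of sample wells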). The note with it: exon1htt(103Q)mCFP cell line, aggregate imaging, at 2 µM; inhibition of aggregation: stronger effect = higher value; nuclei count: measured here: cell count, toxicity.
Assay [3] is described as follows: endothelial E-selectin expression blockers – imaging, HUVEC, immunofluorescence, MLSMR starter and 10KST1 sets, primary screen (AID 487;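 active means visually confirmed hit in the image check and inhibition above 20%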;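 on inhibition: signal is fraction of cell area covered by stained E-selectin grains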;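 on nuclei count: 100% = median nuclei count of all wells on the same plate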). Conditions: HUVEC TNFalpha-induced E-selectin immunofluorescence imaging, at 2 µM; inhibition: stronger effect = higher value; nuclei count: measured here: cell number, toxicity.
Assay [4] can be described thus: Primary imaging screen for DUSP6 inhibitors that restore phospho-Erk in transfected HeLa cells, chemical complementation (AID 609;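 active means compounds giving at least 50% inhibition in the cell-based MKP-3 phosphatase rescue imaging test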;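 on inhibition: phospho-Erk level distribution per well compared with pooled transfected vehicle control wells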). Conditions: HeLa MKP-3 transfected, phospho-Erk imaging KS statistic, at 10 µM, cells stimulated with TPA for 15 min.
In assay [5] the target is Dual specificity protein phosphatase 6 (Homo sapiens) (UniProt Q16828). Described as above. The note with it: HeLa MKP-3 transfected, phospho-Erk imaging KS statistic; at 10 µM; stronger effect = higher value; cells stimulated with TPA for 15 min.
In assay [6] the target is Voltage-gated potassium channel subunit beta-2 (Rattus norvegicus) (UniProt P62483). As to the kind of experiment: inhibitors of rat Kvbeta2 reductase activity – biochemical, NADPH fluorescence, primary screen (AID 622;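 active means fluorescence slope higher than the sample average by over 3 SD, cut at about -0.22 in these data, passing the limit was not always enough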;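 further: slope of raw intensity against log time taken from 70 to 1610 s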). Conditions: recombinant KvBeta, 4-cyanobenzaldehyde reduction, at 10 µM, stronger effect = higher value.
Assay [7] shares this target. Description: enhancers of rat Kvbeta2 NADPH turnover – biochemical, NADPH fluorescence, primary screen (AID 623;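 active means NADPH fluorescence slope more negative than the mean of all samples by about 3 SD, 99.7% confidence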;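 further: fluorescence intensity change per second fitted from 20 to 320 s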). Conditions: Recombinant KvBeta, NADPH fluorescence decrease slope, 10 min; at 10 µM; stronger effect = lower value.
Assay [8] deals with Alpha-2C adrenergic receptor (Homo sapiens) (UniProt P18825). As to the kind of experiment: compounds altering alpha2C-coupled GIRK flux – cell-based, HEK293 alpha2C/GIRK1/2, thallium flux, primary screen (AID 624;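 active means fluorescence slope after compound addition differing from the mean of all screened samples at 99.7% confidence, in either direction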;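 further: slope of fluorescence ratio to pre-addition baseline per second over 15 to 24 s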). Conditions: thallium flux BTC fluorescence, at 10 µM, actives lie on both sides.
Assay [9] can be described thus: inhibitors of larval lipid processing in zebrafish, primary screen, whole organism, PED6 fluorescence, gall bladder and intestine (AID 686;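 active means a full or partial loss of lipid-probe fluorescence in the fish gall bladder, intestine or both, judged by eye; inactive means no fluorescence loss, or compound toxic to the fish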;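 further: larvae 5 to 7 days old with five fish per well; signal comes from phospholipase A2 cleavage of quenched PED6 carried via bile; overnight exposure to compound and PED6 before scoring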). The note with it: Zebrafish larvae PED6 lipid processing, fluorescence scoring; screened at 20 µM (by protocol).
A short description of assay [10]: loss of swimming-algae plug formation – whole organism, Chlamydomonas reinhardtii, WT vs cilia-less mutant, absorbance, 96-well, primary screen (AID 463189).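 Further: 0% = wild type cc124 cells in DMSO and 100% = ciliumless bld1 mutant cells.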 The note with it: Chlamydomonas reinhardtii gravitaxis, OD600 absorbance, 2 days; at 10 µM; stronger effect = higher value.
Assay [11] in a line: blockers of RIG-like receptor reporter activation – cell-based, Sendai virus stimulus, luciferase, 10K MLSCN set, TLR/RLR signaling modifier project, primary screen (AID 602276;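 active means inhibition at or above 50% at 10 µM; inactive means inhibition below 50%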;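 further: firefly luciferase from ISG56 promoter only with Renilla not read in this screen; 0% = Sendai virus plus DMSO and 100% = medium plus DMSO without virus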). The note with it: HEK293 RL24 IRF3 luciferase reporter, at 10 µM, stronger effect = higher value.
A short description of assay [12]: TLR3 IRF3 reporter activation blockers – cell-based, poly I:C stimulus, luciferase, 10K MLSCN set, primary screen (AID 602277;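 active means inhibition of the reporter signal at or above 50%; inactive means inhibition below 50%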). The note with it: HEK293-TLR3 RL24 IRF3 luciferase reporter, at 10 µM, stronger effect = higher value.
Where [13] appears, read: measured here: cell density z-score.
Where [14] appears, read: measured here: nuclear c-Myc green intensity z-score.
Where [15] appears, read: measured here: nuclear pErk red intensity z-score, stronger effect = higher value.

Sequence of Dual specificity protein phosphatase 6 (Homo sapiens) (Q16828 whole entry, looked up): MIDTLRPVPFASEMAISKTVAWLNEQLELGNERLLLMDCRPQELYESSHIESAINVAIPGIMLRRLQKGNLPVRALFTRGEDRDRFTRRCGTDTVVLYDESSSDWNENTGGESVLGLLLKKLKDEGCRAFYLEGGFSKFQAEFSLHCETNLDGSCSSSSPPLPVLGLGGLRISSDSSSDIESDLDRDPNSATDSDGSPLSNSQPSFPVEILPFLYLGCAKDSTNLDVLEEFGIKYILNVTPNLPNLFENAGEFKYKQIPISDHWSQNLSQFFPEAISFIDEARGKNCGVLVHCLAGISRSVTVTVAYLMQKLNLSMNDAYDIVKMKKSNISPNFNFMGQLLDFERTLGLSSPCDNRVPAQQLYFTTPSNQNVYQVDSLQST
Sequence of Alpha-2C adrenergic receptor (Homo sapiens) (P18825 whole entry, looked up): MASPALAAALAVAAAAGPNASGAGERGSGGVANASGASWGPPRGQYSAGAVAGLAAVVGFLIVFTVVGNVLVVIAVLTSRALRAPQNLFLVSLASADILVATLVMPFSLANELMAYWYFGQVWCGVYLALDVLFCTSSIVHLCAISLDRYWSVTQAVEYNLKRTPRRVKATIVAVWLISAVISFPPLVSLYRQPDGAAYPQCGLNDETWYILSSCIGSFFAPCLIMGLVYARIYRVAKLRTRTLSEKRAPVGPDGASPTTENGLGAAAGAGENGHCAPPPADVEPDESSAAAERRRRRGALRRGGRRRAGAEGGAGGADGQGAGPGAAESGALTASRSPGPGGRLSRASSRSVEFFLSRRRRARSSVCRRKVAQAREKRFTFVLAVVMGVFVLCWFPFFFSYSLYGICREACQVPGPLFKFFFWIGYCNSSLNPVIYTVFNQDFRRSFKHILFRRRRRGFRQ
Sequence of Voltage-gated potassium channel subunit beta-2 (Rattus norvegicus) (P62483 whole entry, looked up): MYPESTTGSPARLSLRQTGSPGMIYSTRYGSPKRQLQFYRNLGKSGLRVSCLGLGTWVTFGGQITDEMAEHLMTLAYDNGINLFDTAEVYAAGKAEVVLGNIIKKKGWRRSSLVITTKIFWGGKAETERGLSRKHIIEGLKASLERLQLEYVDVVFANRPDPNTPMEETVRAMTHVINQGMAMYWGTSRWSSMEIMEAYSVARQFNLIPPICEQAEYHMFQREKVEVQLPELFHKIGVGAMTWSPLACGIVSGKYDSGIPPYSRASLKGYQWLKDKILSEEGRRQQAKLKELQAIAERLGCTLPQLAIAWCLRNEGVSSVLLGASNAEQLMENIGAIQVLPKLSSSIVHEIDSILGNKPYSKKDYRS

As a reminder, the inhibition is the change of the read-out against control, counted positive when it falls. As to `COc1cccc(OC)c1C(=O)N1CCN(S(=O)(=O)c2ccc(C)cc2)CC1`, in [1], the cell count was determined as 565. The inhibition is -7.5% (inactive) in [1]; -232% (inactive) in [3]; 5.57% (inactive) in [5]; -1.26% (inactive) in [10]; 5.77% (inactive) in assay [11]; 18% (inactive) in assay [12]. The inhibition of aggregation in [2] was 12.9% (inactive). Moreover, the nuclei count in assay [2] was found to be 104%; in [3], 135%. In addition, the z-score was -0.228 in assay [4] (setting [13]), -1.25 in [4] (setting [14]) and 0.112 in assay [4] (setting [15]). The fluorescence slope in assay [6] is -0.382 (inactive). Besides, the NADPH fluorescence slope in assay [7] is 1.3e-06 (inactive). Moreover, the slope in assay [8] is 0.0062 (inactive). Further, the outcome in [9] was inactive.
Regarding `CC(CN1c2ccccc2Sc2ccccc21)N(C)C` (stereo not given), the cell count in assay [1] turned out to be 546. In addition, the inhibition in assay [1] was 2.6% (inactive); in assay [3], -48.8% (inactive); in assay [5], -0.828% (inactive); in [10], 91.5% (active) and 139% (active); in [11], 5.11% (inactive); in assay [12], 31% (inactive). The inhibition of aggregation in assay [2] was 6.8% (inactive). Also, the results for the nuclei count in [2] and in assay [3] were 100% and 109%, respectively. Besides, the z-score in [4] (setting [13]) is 2; in assay [4] (setting [14]), -0.736; in [4] (setting [15]) it was 0.272. Further, in [6], the fluorescence slope was -0.478 (inactive). In addition, the NADPH fluorescence slope in [7] is -1.7e-05 (inactive). Also, the slope in assay [8] was 0.0061 (inactive). In [9], the result was inactive.
With `Cc1c(CCC#N)c(N2CCN(C3CCCCC3)CC2)n2c(nc3ccccc32)c1C#N`, the cell count in [1] was determined as 433. Further, the inhibition is -14.4% (inactive) in assay [1]; -38.1% (inactive) in assay [3]; 13.7% (inactive) in [5]; 8.11% (inactive) in assay [10]; 19.2% (inactive) in assay [11]; 17.3% (inactive) in [12]. Besides, the inhibition of aggregation in assay [2] is 14.6% (inactive). For the same compound, the nuclei count in assay [2] came to 98.9%; in [3] it was 128%. The z-score was 0.167 in assay [4] (setting [13]), -0.385 in [4] (setting [14]) and -0.671 in assay [4] (setting [15]). The fluorescence slope in [6] was -0.236 (inactive). The NADPH fluorescence slope in [7] was -5.2e-06 (inactive). The slope in assay [8] is 0.00599 (inactive). Besides, the call in assay [9] was inactive.
On to `CO[C@H]1C=CO[C@@]2(C)Oc3c(C)c(O)c4c(O)c(c(C=NN5CCN(C)CC5)c(O)c4c3C2=O)NC(=O)C(C)=CC=C[C@H](C)[C@H](O)[C@@H](C)[C@@H](O)[C@@H](C)[C@H](OC(C)=O)[C@@H]1C`, for which the cell count in assay [1] stood at 652. Also, the inhibition in assay [1] is -3.9% (inactive); in assay [3] it was -93.2% (inactive); in [5], 13.3% (inactive); in assay [10], 10.8% (inactive); in assay [11], 33.7% (inactive); in assay [12], 49.7% (inactive). Moreover, the inhibition of aggregation in assay [2] is -21% (inactive). The results for the nuclei count in assay [2] and in assay [3] were 108% and 125%, respectively. Also, the z-score is -0.406 in assay [4] (setting [13]), 1.71 in assay [4] (setting [14]) and 0.381 in assay [4] (setting [15]). In addition, the fluorescence slope in assay [6] is -0.556 (inactive). The NADPH fluorescence slope in [7] was 4.3e-06 (inactive). For the same compound, in [8], the slope is 0.00466 (inactive). The outcome in assay [9] was inactive.
As to `CCN(CC)C(=O)CSC1=C(C#N)C(c2ccco2)C(C(=O)OCCOC)=C(C)N1` (stereo not given), the cell count in assay [1] is 393. The inhibition in assay [1] was -8.6% (inactive); in [3] it was -184% (inactive); in [5], -3.98% (inactive); in assay [10], 14% (inactive); in [11] it was 2.19% (inactive); in [12], 16.7% (inactive). The inhibition of aggregation in [2] was 15.4% (inactive). The nuclei count was 104% in assay [2] and 152% in assay [3]. For the same compound, the z-score in assay [4] (setting [13]) was 0.81; in [4] (setting [14]), -0.0131; in assay [4] (setting [15]), 1.47. Besides, in [6], the fluorescence slope was -0.378 (inactive). For the same compound, the NADPH fluorescence slope in [7] was -3e-05 (inactive). In addition, the slope in assay [8] was 0.00415 (inactive). The call in assay [9] was inactive.
`COc1cccc(Cn2c(OCC3CCCO3)nc3c2c(=O)n(C)c(=O)n3C)c1` (stereo not given): in assay [1], the cell count turned out to be 411. In addition, the inhibition is -13.3% (inactive) in assay [1]; -83.9% (inactive) in [3]; -7.28% (inactive) in [5]; 0.777% (inactive) in assay [10]; 17.3% (inactive) in assay [11]; 17.8% (inactive) in [12]. Further, the inhibition of aggregation in assay [2] was 1.3% (inactive). For the same compound, the nuclei count turned out to be 104% in assay [2] and 153% in assay [3]. For the same compound, the z-score in [4] (setting [13]) is -0.111; in assay [4] (setting [14]) it was 0.171; in [4] (setting [15]), 0.516. Besides, the fluorescence slope in assay [6] is -0.377 (inactive). Also, in assay [7], the NADPH fluorescence slope was -2.5e-05 (inactive). For the same compound, the slope in assay [8] was 0.00528 (inactive). For the same compound, in assay [9], the call was inactive.
With `COc1cc(/C=C/C(=O)CC(=O)/C=C/c2ccc(O)c(OC)c2)ccc1O`, the cell count in assay [1] was found to be 581. In addition, the inhibition in [1] was -5.9% (inactive); in assay [3], -31.2% (inactive); in [5], -8.38% (inactive); in [10], 102% (active); in assay [11], 7.07% (inactive); in [12], 6.1% (inactive). Moreover, the inhibition of aggregation in assay [2] was -6.4% (inactive). The nuclei count in assay [2] was 105%; in assay [3], 119%. Also, the z-score is -0.124 in [4] (setting [13]), 0.198 in assay [4] (setting [14]) and 0.203 in assay [4] (setting [15]). For the same compound, in assay [6], the fluorescence slope was -0.185 (active). Besides, in [7], the NADPH fluorescence slope was -1.1e-05 (inactive). For the same compound, the slope in [8] is 0.0285 (active). The call in assay [9] was inactive.
For the compound `COc1cc([C@@H]2[C@H]3CN(C)CC=C3C(C#N)=C(N)C2(C#N)C#N)cc2c1OCO2`, the cell count in [1] worked out at 394. Moreover, the inhibition in assay [1] was -2.2% (inactive); in [3], -39.2% (inactive); in assay [5] it was 57.9% (inactive); in assay [10], 38% (inactive); in [11], 4.57% (inactive); in [12], 19.8% (inactive). Also, in [2], the inhibition of aggregation was 31.8% (inactive). Moreover, the results for the nuclei count in assay [2] and in [3] were 111% and 109%, respectively. Also, the z-score in [4] (setting [13]) was 0.739; in [4] (setting [14]) it was -0.834; in assay [4] (setting [15]), 0.31. The fluorescence slope in assay [6] is -0.309 (inactive). The NADPH fluorescence slope in [7] is 9.9e-07 (inactive). Further, the slope in [8] is 0.00454 (inactive). The result in assay [9] was inactive.
As for `Cc1c(/C(O)=C2/C(=O)C(=O)N(CCN3CCOCC3)C2c2cccnc2)cnn1-c1ccccc1` (stereo not given), the cell count in assay [1] is 509. In addition, the inhibition in [1] was 4.8% (inactive); in assay [3], -26.8% (inactive); in assay [5], 1.6e-07% (inactive); in [10], 23.9% (inactive); in assay [11], -12% (inactive); in assay [12], -9.27% (inactive). Further, in [2], the inhibition of aggregation is 1.3% (inactive). The nuclei count in [2] amounted to 102%; in assay [3], 107%. Also, the z-score is 0.15 in assay [4] (setting [13]), -0.278 in assay [4] (setting [14]) and -0.0426 in assay [4] (setting [15]). Besides, in assay [6], the fluorescence slope was -0.602 (inactive). The NADPH fluorescence slope in assay [7] was -1.5e-05 (inactive). The slope in assay [8] was 0.00432 (inactive). Further, the compound was classed as inactive in assay [9].
In the case of `Cc1cc(C)n(-c2nnc(C)n2/N=C/c2ccccc2F)n1`, the cell count in [1] was 592. For the same compound, the inhibition in [1] was -10% (inactive); in assay [3], -75.7% (inactive); in assay [5] it was 9.82% (inactive); in assay [10], 5.75% (inactive); in assay [11] it was 13.6% (inactive); in assay [12], 22% (inactive). For the same compound, the inhibition of aggregation in [2] was -14.2% (inactive). The nuclei count in [2] is 107%; in assay [3], 153%. In addition, the z-score in assay [4] (setting [13]) is 0.554; in assay [4] (setting [14]), 1.09; in assay [4] (setting [15]), -0.737. In assay [6], the fluorescence slope was -0.53 (inactive). For the same compound, the NADPH fluorescence slope in [7] is -4.2e-05 (inactive). Moreover, the slope in [8] was 0.00446 (inactive). Further, the call in assay [9] was inactive.
